# A selection: hits, their analogues and other compounds. The true share with any hit is near 15%.
# 12-LOX inh: blocks human arachidonate 12S-lipoxygenase; P18054; purified 12hLO, xylenol orange hydroperoxide absorbance; Potency, µM (highest dose often 108 µM), without a hit: top-dose activity change, negative = inhibition, most hits filed as inhibitors; 580,000 tested, 1.1% active
#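 Hydroperoxide product was detected by ferrous iron/xylenol orange as the 573 to 405 nm absorbance ratio. Arachidonic acid at 40 uM (final) was turned over for 30 min at room temperature by 150 nM human 12hLO, pH 7.0 Hepes buffer, after 15 min compound preincubation.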
# RORg inh: blocks mouse ROR gamma transcriptional activity | P51450 | Drosophila S2 Gal4-RORgamma UAS-luciferase reporter, 20 h | Potency, µM (highest dose often 53.6 µM), inactives show at the highest dose activity change, negative = inhibition, actives largely listed as inhibitors | 310,000 tested, 5.4% active | AID 2551; also: nearly all actives have a fitted effect of over 60% in size
# Target sequence (P51450 whole entry, looked up, the tested form may be a part): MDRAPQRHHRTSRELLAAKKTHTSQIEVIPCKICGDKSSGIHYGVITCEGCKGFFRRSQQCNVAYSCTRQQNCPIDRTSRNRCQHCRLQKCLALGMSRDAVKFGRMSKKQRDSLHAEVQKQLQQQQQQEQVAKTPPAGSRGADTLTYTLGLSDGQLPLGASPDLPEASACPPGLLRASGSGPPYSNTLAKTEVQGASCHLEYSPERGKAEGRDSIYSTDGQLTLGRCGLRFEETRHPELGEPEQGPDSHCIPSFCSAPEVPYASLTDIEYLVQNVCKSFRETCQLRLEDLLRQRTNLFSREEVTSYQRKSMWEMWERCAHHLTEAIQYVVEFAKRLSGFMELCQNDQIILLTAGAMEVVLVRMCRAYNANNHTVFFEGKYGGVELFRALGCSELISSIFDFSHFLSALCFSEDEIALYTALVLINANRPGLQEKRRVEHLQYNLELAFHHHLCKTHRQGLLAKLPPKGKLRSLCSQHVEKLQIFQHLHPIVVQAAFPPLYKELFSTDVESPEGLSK
#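 Stable Schneider cell line, Gal4 DNA-binding domain fused to ROR gamma, UAS-luciferase. Cmpd 1 hr RT → CuSO4 700 uM final → 20 hr RT → luciferase reagent 10 min → luminescence.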
# DT40 TDP1 no CPT: qHTS for Inhibitors of human tyrosyl-DNA phosphodiesterase 1 (TDP1): qHTS in cells in absence of CPT; AID 686978, 2013; 420,000 tested, 15% active; DT40 Tdp1-/- hTDP1 cells, no CPT, ATP luminescence, 48 h; Potency, µM (top dose mostly 46.2 µM), without a hit: at the top dose activity change, negative = growth inhibition, hits mostly inhibitors; also: nearly all actives have a fitted effect of over 55% in size
#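 Chicken DT40 Tdp1-/- cells stably complemented with human TDP1 were seeded at 400 cells/well with DMSO in place of 20 nM camptothecin. After compound pinning, cells grew at least 48 hr at 37 °C; viability read by CellTiter-Glo luminescence.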
# ELG1 DNA repair: blocks ELG1-dependent DNA repair in HEK293T cells; HEK293T ELG1-luciferase reporter, luminescence, 16 h; DNA damage induced by 5-fluorouridine; Potency, µM (highest dose often 46.1 µM), for the others: at the top dose activity change, negative = inhibition, usual class: inhibitors; 330,000 tested, 2.3% active; also: nearly all actives have a fitted effect of over 55% in size
#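 5-Fluorouridine DNA damage + compound/DMSO, 2,000 cells/well, 16 h, 37 °C/5% CO2. ONE-Glo, 30 min RT, luminescence. Readout = decrease in reporter signal.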
# TDP1 cell CPT: DT40-hTDP1 cell growth loss with CPT; AID 686979; Potency, µM (doses to about 46.2 µM), for inactives: top-dose activity change, negative = growth inhibition, usual class: inhibitors; chicken DT40 Tdp1-/-;hTDP1 cells + 20 nM CPT, ATP luminescence, 48 h; 420,000 tested, 12% active; also: nearly all actives have a fitted effect of over 55% in size
#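 Chicken DT40 Tdp1-/- cells stably complemented with human TDP1 were seeded at 400 cells/well in medium containing 20 nM camptothecin, exposed to pin-transferred compounds, and grown at 37 °C for at least 48 hr. Viability was read as ATP luminescence.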
# Gal4-VP16 FLuc: inhibits Gal4-VP16 luciferase reporter, ROR gamma counter-screen; AID 2546; Potency, µM (series often up to 53.6 µM), for the others: top-dose activity, negative = inhibition, usual class: inhibitors; Drosophila S2 Gal4-VP16 UAS-luciferase, luminescence, 20 h; 310,000 tested, 3.5% active;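 also: Gal4-VP16 expression switched on by copper sulfate through the metallothionein promoter; nearly all actives have a fitted effect of over 50% in size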
# Active calls of the source: *; ? = inconclusive; nt = no result given; [ ] = another dose, or the depositor's remark. Calls follow the shape of the dose curve; as a rule, active = well fitted curve in the direction sought with a large enough effect; inconclusive = small, poorly fitted or top-dose-only effect, or another doubt; inactive = no such curve, though single readings can be large; an effect the other way counts as inactive or inconclusive. % is scaled to controls: 0 for no effect and ±100 for the full control effect; potency is read from the fitted curve at half-maximal effect.
SMILES,12-LOX inh,RORg inh,DT40 TDP1 no CPT,ELG1 DNA repair,TDP1 cell CPT,Gal4-VP16 FLuc
CCc1ccc2c(c1)cc(CN(C(=S)Nc1cccc(C)c1)C1CC1)c1nnnn12,1%,6.3µM*,?,-14%,?,10%
NC(=O)c1ccccc1NC(=O)c1ccc(-c2ccc(Br)cc2)o1,3%,nt,?,nt,-24%,nt
CC(=O)OC1c2c(ccc3ccc(=O)oc23)OC(C)(C)C1OC(=O)CC(C)C (stereo not given),22%,?,18µM*,-7%,23µM*,?
CCOC(=O)C1CCCN(S(=O)(=O)c2ccc(Br)s2)C1 (stereo not given),-12%,?,-14%,-7%,?,-6%
CCNC(=S)NNC(=O)C(c1ccccc1)c1ccccc1,3%,3.2µM*,-6%,-18%,1%,11µM*
CCOC(=O)c1ccc(NC(=O)CCCn2c(=O)c3cccn3c3ccccc32)cc1,-28%,nt,?,nt,?,nt
Cc1ccc2c(c1)C1(C)C(C(C)(C)N2C=O)C1(Cl)Cl (stereo not given),13%,-5%,10µM*,-9%,-23%,-13%
CCOc1ccc(Cn2c(CNS(=O)(=O)c3ccc(Cl)s3)nc3cccnc32)cc1,0%,nt,?,nt,18µM*,nt
O=C(Nc1sc2c(c1C(=O)N1CCCCC1)CCCC2)c1ccccc1Cl,-34%,nt,?,nt,?,nt
C#C[C@@]1(OC(C)=O)CC[C@@H]2[C@@H]3CCC4=C[C@@H](OC(C)=O)CC[C@H]4[C@H]3CC[C@]21C,nt,-11%[16.9 µM],nt,nt,nt,4%[17 µM]
COc1cccc(/C=N/NC(=O)c2oc3nc(-c4ccccc4)cc(-c4ccco4)c3c2N)c1,-4%,-7%,13µM*,16µM*,-28%,6%
COc1ccc(C(c2nnnn2Cc2ccccc2)N2CCN(C(=O)c3ccco3)CC2)cc1 (stereo not given),20%,?,?,1%,-21%,-1%
Cc1cc(-n2c(C)cc(C(=O)CSc3nnc(COc4ccc(Cl)cc4)o3)c2C)no1,0%,nt,nt,nt,nt,nt
COc1cc(SC#N)ccc1N=Cc1c(C)[nH]n(-c2ccc(C)c(C)c2)c1=O,-5%,4.5µM*,2.6µM*,?,3.3µM*,4.5µM*
O=C(Nc1cccc(Br)c1)N1CCC2(CC1)SCC(=O)N2Cc1ccco1,8%,nt,nt,nt,nt,nt
COc1cc(N=Nc2c(O)c3ccccc3[nH]c2=O)c(OC)cc1N=Nc1ccccc1,nt,9%,13µM*,5%,?,9%
Cc1ccc(Cl)cc1-n1ncc2c(NNC(=O)c3ccco3)ncnc21,3%,?,-20%,-7%,2%,-2%
Cc1ccc(N(C(=O)c2snc(C(N)=O)c2N)C(C(=O)NCC2CCCO2)c2ccc(C)o2)c(C)c1 (stereo not given),?,32%,16µM*,-6%,18µM*,-7%
Cc1ccccc1-c1nnc(SCC(=O)Nc2nnc(-c3ccccc3)o2)n1C,14%,nt,nt,nt,nt,nt
COCCOC(=O)C1=C(C)NC2=C(C(=O)CC(C)(C)C2)C1c1ccc2c(c1)OCO2 (stereo not given),-5%,-2%,-8%,8%,5%,-3%
CCN(CC)S(=O)(=O)c1ccc(NC(=O)COc2ccc3c(C)cc(=O)oc3c2)cc1,-1%,nt,nt,nt,nt,nt
COc1ccc(CCNC(=O)COc2ccc(S(=O)(=O)NC3CCCCC3)cc2Cl)cc1OC,21%,35%,16µM*,21µM*,23µM*,-21%
CCOc1ccc(NC(=O)c2oc3ccccc3c2NC(=O)c2cc3ccccc3o2)cc1,0%,nt,?,nt,-26%,nt
Cc1cc(CNC(=O)c2ccncc2)c2ccccc2n1,-36%,nt,nt,nt,nt,nt
Cc1c(C(=O)Nc2cccc(-c3nc4ccccc4s3)c2)oc2ccccc12,-25%,nt,18µM*,nt,16µM*,nt

# Screens as filed in PubChem BioAssay.
